Screening data: PubChem, several laboratories
Hits are enriched below; roughly 3.5% of the tested compounds scored in any of these assays.
Autofluor counter = counter-screen for toxin protease inhibitors: compound fluorescence | compound autofluorescence counterscreen, microsphere flow cytometry; hits give high values | fluorescence intensity (concentration not given with the values) | 360,000 tested, 3.1% active; in the data active means fluorescence intensity above about 16000; inconclusive means no clear call, values can overlap the other calls
Anthrax LF prot = anthrax lethal factor protease inhibition; inhibition, % at 10 µM; P15917; AID 588501; 360,000 tested, 0.12% active; multiplex microsphere protease cleavage assay, LF
Target sequence (P15917 whole entry, looked up): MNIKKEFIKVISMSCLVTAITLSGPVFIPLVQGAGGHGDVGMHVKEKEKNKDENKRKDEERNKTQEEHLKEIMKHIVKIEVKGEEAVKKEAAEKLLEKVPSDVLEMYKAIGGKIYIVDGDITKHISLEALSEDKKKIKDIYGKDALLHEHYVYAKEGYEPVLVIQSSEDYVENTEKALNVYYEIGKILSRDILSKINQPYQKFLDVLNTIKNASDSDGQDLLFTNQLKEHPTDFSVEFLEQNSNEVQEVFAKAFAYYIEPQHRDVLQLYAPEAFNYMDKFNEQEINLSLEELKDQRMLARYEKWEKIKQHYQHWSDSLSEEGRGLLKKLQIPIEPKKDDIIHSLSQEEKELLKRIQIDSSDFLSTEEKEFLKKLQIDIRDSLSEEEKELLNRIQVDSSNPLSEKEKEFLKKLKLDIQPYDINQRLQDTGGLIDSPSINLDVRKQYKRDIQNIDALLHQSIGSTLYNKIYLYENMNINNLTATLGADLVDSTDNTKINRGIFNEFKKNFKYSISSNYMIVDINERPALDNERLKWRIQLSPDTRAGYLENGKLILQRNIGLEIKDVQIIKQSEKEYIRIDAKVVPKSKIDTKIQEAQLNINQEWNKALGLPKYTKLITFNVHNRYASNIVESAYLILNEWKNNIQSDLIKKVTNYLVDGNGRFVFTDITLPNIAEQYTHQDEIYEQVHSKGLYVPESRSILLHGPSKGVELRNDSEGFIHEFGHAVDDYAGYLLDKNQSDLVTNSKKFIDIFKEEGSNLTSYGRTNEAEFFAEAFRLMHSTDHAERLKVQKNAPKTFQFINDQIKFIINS
BoNT F protease = BoNT F light chain protease inhibition; 360,000 tested, 0.22% active; Multiplex microsphere protease cleavage assay, flow cytometry; AID 588497; inhibition, % at 10 µM; in the data active means inhibition above about 35%, passing the limit was not always enough; inconclusive means no clear call, values can overlap the other calls
3CLpro inhibitor = SARS-CoV 3CLpro protease inhibition | recombinant SARS-CoV 3CLpro, quenched FRET peptide cleavage | inhibition, % at 6 µM | P0C6X7 | 290,000 tested, 0.14% active; in the data active means inhibition above about 12%
BoNT-A LC inh2 = BoNT A light chain protease inhibition; multiplex microsphere protease substrate cleavage, flow cytometry; inhibition, % at 10 µM; 360,000 tested, 0.17% active; AID 588499
Each line names hits and unclear results; the compound was inactive in the other large screens; ! = not confirmed by another sample. Unless noted, no stated cut-off is given here; in the data, active means inhibition above about 30%; inconclusive means no clear call, values can overlap the other calls; inactive means below that.

Cc1ccsc1C(=O)N1CC(=O)Nc2ccccc21	none
O=C(O)c1cn(-c2ccccc2)nc1-c1ccc(Cl)cc1	Autofluor counter 17250
CC1=C(C(=O)OCc2ccccc2)C(c2ccc([N+](=O)[O-])cc2)NC(=O)N1CCCC(=O)O (centres undefined)	none
Cc1ccc2cc(CN(CC(C)C)C(=O)C3CCCO3)c(=O)[nH]c2c1 (centres undefined)	none
NNc1nc(-c2ccccc2)c2cc(Cl)ccc2n1	none
Cc1ccc(-c2cc(C(=O)NCc3cccnc3)no2)cc1	Autofluor counter 17516
CC(C)(C)OC(=O)[C@H](Cc1ccccc1)NC(=O)c1nc[nH]c1C(=O)N[C@@H](Cc1ccccc1)C(=O)OC(C)(C)C	none (no result: 3CLpro inhibitor)
COc1ccc(N2C(=O)NC(NC(=O)c3ccncc3)(C(F)(F)F)C2=O)cc1 (centres undefined)	Autofluor counter 22275
O=C(Nc1ccccc1-c1ccccc1)C1CCCN(c2ncccn2)C1 (centres undefined)	Autofluor counter 16368
Cc1cc(NC(=O)c2nn3cccnc3c2Cl)no1	Autofluor counter 21821
CCOC(=O)c1ccc2c(c1)nc(COc1ccc(OC)cc1)n2CC	Autofluor counter 16133
CCc1nnc(NC(=O)c2ccc3c(c2)C(=O)N(CC)C3=O)s1	Autofluor counter 23383
O=C(Nc1nccs1)[C@@H]1CCCN1C(=O)c1cccs1	none
O=c1sc2ccccc2n1CCOc1ccccc1	Autofluor counter 23573
COc1cc(C2c3c(oc4ccccc4c3=O)C(=O)N2Cc2ccco2)ccc1O (centres undefined)	none
COC(=O)c1ccc(CN(c2ccccc2Cl)S(C)(=O)=O)cc1	none
COc1ccc(S(=O)(=O)n2cnc3ccccc32)cc1	none
Cc1cccnc1NC(=O)C1CCN(S(=O)(=O)c2ccc3ccccc3c2)CC1	Autofluor counter inconclusive (no result: 3CLpro inhibitor)
CCCOC(=O)CCCN1C(=O)/C(=C2\SC(=S)N(CCCC(=O)OCCC)C2=O)SC1=S	BoNT F protease inconclusive, BoNT-A LC inh2 81
CCOC(=O)Cn1c(CN2CCN(C(c3ccccc3)c3ccccc3)CC2)nc2c1c(=O)n(C)c(=O)n2C	none
CCOC(=O)C1=C(C)NC2=C(C(=O)C(C(=O)OC)C(C)C2)C1c1ccc(OC)c(O)c1 (centres undefined)	Autofluor counter 23122, BoNT-A LC inh2 inconclusive
CC(C)N1C(=O)CCC1C(=O)NC1CCCC1 (centres undefined)	Autofluor counter 20690
COC(=O)COc1cccc(NC(=O)c2ccccc2)c1	Autofluor counter 24578, BoNT-A LC inh2 inconclusive
COc1ccccc1OC(C)C(=O)Nc1nc(-c2ccc(S(=O)(=O)N3CCOCC3)cc2)cs1 (centres undefined)	Autofluor counter 23958, BoNT-A LC inh2 inconclusive
Cc1c(CCO)c(=O)[nH]n1C(=O)c1ccc(F)cc1	Autofluor counter 23529
Cc1c(N=Cc2ccco2)c(=O)n(-c2ccccc2)n1C	none
Cc1ccc(NC(=O)Cc2nnc(SCC(=O)c3ccc(Br)cc3)n2C)cc1	Autofluor counter 21836
S=c1nc[nH]c2c1ncn2C1CCCO1 (centres undefined)	none
Cc1ccccc1OCC(=O)Nc1ccc(Cc2ccncc2)cc1	none
CC(=O)NCCn1c(SCC(=O)c2ccccc2)nc2ccccc2c1=O	Autofluor counter 23027
COc1ccc(N2CCN(C(CNC(=O)C3CCCCC3)c3ccco3)CC2)cc1 (centres undefined)	none (no result: 3CLpro inhibitor)
Cc1nc(NC(=O)c2oc3ccccc3c2C)sc1C(=O)N(C)C	Autofluor counter 24342
COc1ccc(CN2CCN(S(=O)(=O)c3ccccc3)CC2)c(OC)c1OC	BoNT F protease inconclusive, BoNT-A LC inh2 inconclusive (no result: 3CLpro inhibitor)
O=C(COC(=O)Cn1cnc2ccccc21)NCc1ccc(F)cc1	none
CCOC(=O)SC1=N/C(=C\c2ccc(N(C)C)cc2)C(=O)S1	Autofluor counter 19076
COc1ccccc1CCNC(=O)c1ccc(C)o1	Autofluor counter 21801, BoNT-A LC inh2 inconclusive
O=C(NCc1cccs1)Nc1cc(Cl)ccc1Cl	none
CSc1ccccc1NC(=O)Nc1cccc(F)c1	none
CC(C)N1CCN(Cc2cnc(N3CCCC3)s2)CC1CCO (centres undefined)	none
CC1(C)CC(=O)C(C=NCC2CCCO2)=C(O)C1 (centres undefined)	Autofluor counter 25274
CC1CN(C(=O)C(c2ccccc2)c2ccccc2)CC(C)O1 (centres undefined)	Autofluor counter 25891
O=C(O)C1OC2OC3(CCCCC3)OC2C2OC3(CCCCC3)OC12 (centres undefined)	BoNT F protease 36
Cc1ccc(S(=O)(=O)Cc2c(C)noc2C)cc1	Autofluor counter 22977
CCn1c(SCCC(=O)Nc2ccccc2)nnc1-c1ccc(OC)cc1	none
O=C(Cn1cnnn1)OCC(=O)c1ccc(Cl)s1	Autofluor counter 22766
CCOC(=O)c1c(C)[nH]c(C(=O)NCc2ccccn2)c1C	Autofluor counter inconclusive (no result: 3CLpro inhibitor)
O=C(c1ccc(Br)o1)N1CCN(C/C=C/c2ccccc2)CC1	none
COc1ccc(NC(=O)CN(C)C(=O)CSc2nc3ccccc3s2)cc1	none (no result: 3CLpro inhibitor)
Cc1cc(C(=O)CSc2nnc(N)s2)c(C)n1CCc1ccc(Cl)cc1	Autofluor counter 22078, BoNT-A LC inh2 inconclusive
CCOc1nc(NCCc2ccc(OC)c(OC)c2)nc(NC(C)(C)CO)n1	Autofluor counter 16988
Cc1ccc(-c2c(C(=O)NCc3ccccc3)oc(=O)c3ccccc23)cc1	none
Cc1ccc(-c2nnn(CC(=O)N(CC3CCCO3)C(C(=O)NC(C)(C)C)c3ccc(F)cc3)n2)o1 (centres undefined)	Autofluor counter 22682, BoNT-A LC inh2 inconclusive
OC(COc1ccc(-c2ccccc2)cc1)CN1CCCCC1 (centres undefined)	none (no result: 3CLpro inhibitor)
CCOc1ccc(CNC(=O)CCn2c(=O)oc3ccccc32)cc1	Autofluor counter 16172
CCc1nnc(NC(=O)Nc2ccccc2OC)s1	Autofluor counter 22103, BoNT-A LC inh2 inconclusive
O=C1NC(=O)C2(Cc3ccccc3N3CCOCC32)C(=O)N1c1ccccc1 (centres undefined)	Autofluor counter 22770
Cc1ccc(OCc2ccc(C(=O)NN)o2)c([N+](=O)[O-])c1	BoNT F protease inconclusive
CC1=CC(=C(C#N)c2nc3ccccc3s2)C=C(C)N1c1ccc(F)cc1	BoNT-A LC inh2 36
O=C1CC(c2cccc(F)c2)SC(N(c2ccccc2)c2ccccc2)=N1 (centres undefined)	Autofluor counter 23403
CCCCN1C(=O)/C(=C/C=C2\Oc3ccccc3N2CC)SC1=S	none
COc1cc(/C=N/Nc2ccc(F)cc2F)cc(OC)c1O	none
COc1ccccc1C(CNC(=O)c1cccc(S(=O)(=O)Nc2ccc(F)cc2)c1)N1CCCC1 (centres undefined)	Autofluor counter 25818 (no result: 3CLpro inhibitor)
COc1ccc2nc(C)cc(Nc3ccccc3O)c2c1	none
O=c1[nH]c(-c2ccc(F)cc2)nc2c1sc(=S)n2-c1ccccc1	none
CCOC(=O)c1[nH]c(C)c(C(=O)NCc2ccccn2)c1C	Autofluor counter 21338
Cc1ccc(S(=O)(=O)N2CCCC2C(=O)O)s1 (centres undefined)	Autofluor counter 24047
O=C(NC1CCCC1)c1csc2c1CCCC2	Autofluor counter 19286
c1ccc(N2CCN(c3ccccc3)C2c2cccs2)cc1	Autofluor counter 22528
